# Screen size: about 310,000 compounds; about 14,000 (4.5%) showed an effect of 50% or more. The effect is printed as a negative number. Many of the other results were omitted from the sample, so strong results are more common in it than they were.
# Target: human ether-à-go-go-related gene (hERG) potassium channel (human, UniProt Q12809)
# Assay: primary screen, population patch clamp on CHO cells stably expressing hERG; higher = less effect of the substance
# 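Also: peak tail current of the secondary pulse compared with the same well before compound.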
# Sequence of human ether-à-go-go-related gene (hERG) potassium channel (Q12809 whole entry, looked up): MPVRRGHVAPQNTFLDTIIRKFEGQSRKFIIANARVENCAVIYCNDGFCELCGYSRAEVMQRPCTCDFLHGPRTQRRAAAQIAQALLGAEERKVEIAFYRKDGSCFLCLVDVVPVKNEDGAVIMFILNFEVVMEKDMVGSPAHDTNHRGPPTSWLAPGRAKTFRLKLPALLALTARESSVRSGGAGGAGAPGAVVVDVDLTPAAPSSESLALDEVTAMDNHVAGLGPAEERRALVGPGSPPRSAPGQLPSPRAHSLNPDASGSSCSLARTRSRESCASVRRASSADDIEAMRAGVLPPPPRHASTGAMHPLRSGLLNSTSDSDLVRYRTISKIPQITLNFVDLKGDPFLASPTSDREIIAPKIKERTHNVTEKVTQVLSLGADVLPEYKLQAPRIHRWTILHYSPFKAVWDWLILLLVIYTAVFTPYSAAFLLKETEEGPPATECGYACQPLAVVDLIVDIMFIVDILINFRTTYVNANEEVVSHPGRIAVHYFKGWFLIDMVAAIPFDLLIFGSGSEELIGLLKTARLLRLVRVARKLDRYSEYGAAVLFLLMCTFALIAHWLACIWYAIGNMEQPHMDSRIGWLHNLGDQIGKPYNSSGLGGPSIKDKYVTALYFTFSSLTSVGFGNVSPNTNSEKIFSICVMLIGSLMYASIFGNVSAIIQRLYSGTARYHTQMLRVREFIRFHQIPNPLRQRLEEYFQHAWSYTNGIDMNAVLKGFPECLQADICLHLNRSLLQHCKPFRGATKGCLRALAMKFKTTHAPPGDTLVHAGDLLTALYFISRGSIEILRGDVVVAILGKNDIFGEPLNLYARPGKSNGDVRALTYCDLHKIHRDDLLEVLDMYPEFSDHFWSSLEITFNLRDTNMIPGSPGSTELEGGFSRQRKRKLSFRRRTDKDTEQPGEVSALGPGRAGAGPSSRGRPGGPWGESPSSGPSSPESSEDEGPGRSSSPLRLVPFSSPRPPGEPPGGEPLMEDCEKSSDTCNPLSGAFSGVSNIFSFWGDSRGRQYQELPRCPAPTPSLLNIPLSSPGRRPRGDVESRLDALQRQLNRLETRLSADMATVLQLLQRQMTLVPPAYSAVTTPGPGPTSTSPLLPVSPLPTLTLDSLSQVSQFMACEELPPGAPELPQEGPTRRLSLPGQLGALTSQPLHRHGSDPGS
row,SMILES,"hERG current change (%, negative = inhibition) at 10uM [%]"
1,CN(CC(=O)NCC1CCCCC1)CC(=O)Nc1ccccc1Br,-21.2
2,CCOC(=O)c1cc(-c2ccccc2)sc1N,0.819
3,CCOC(=O)N1CCC(N2C(=O)c3ccccc3C2Nc2ccccc2)CC1 (stereo not drawn),-9.74
4,Cc1cc(Nc2ccc3c(c2)OCCO3)c2ccccc2n1.Cl,-56.1
5,CN(C)C1(CNC(=O)CC(NC(=O)c2ccccc2Cl)c2ccccc2)CCCCC1 (stereo not drawn),-31.3
6,CCc1cccc(CC)c1NC(=O)c1cccc(S(=O)(=O)N2CCN(C)CC2)c1,-4.14
7,CCOC(=O)c1c(CSc2cccs2)n(C)c2cc(Br)c(O)c(CN(C)C)c12.Cl,-68.3
8,COc1ccc(CN(C(=O)c2cc(=O)c3ccccc3o2)C2CCS(=O)(=O)C2)cc1 (stereo not drawn),-30.4
9,Cc1ccccc1S(=O)(=O)Cc1ccc(C(=O)NCCc2ccccc2)o1,-30.6
10,Cc1ccc(S(=O)(=O)NCCC(=O)Nc2ccc(C)c(Cl)c2)cc1C,-1.46
11,COc1ccc(-[n+]2c(-c3ccccc3)cc(-c3ccc(C)cc3)cc2-c2ccccc2)cc1.[O-][Cl+3]([O-])([O-])[O-],-77.7
12,O=c1c(Cc2c(F)cccc2Cl)c(O)ccn1Cc1ccc(F)cc1,-0.211
13,COc1ccc(Cl)cc1NC(=S)N1CCN(c2ncccn2)CC1,13.6
14,O=C(Nc1ccc(Br)cc1)C1CCN(C(=O)c2ccc(F)cc2)CC1,-61.9
15,Cn1c(N)c(C(=O)COC(=O)c2nc(Cl)ccc2Cl)c(=O)n(C)c1=O,-11.2
16,C/C=C/c1ccccc1OCc1ccc(C(=O)O)o1,20
17,O=[N+]([O-])c1ccc2c(c1)[nH]c(=S)n2-c1ccccc1,36.4
18,O=C(c1ccccc1F)N1CCN(c2ccc([N+](=O)[O-])c3cccnc23)CC1,-65.5
19,CCCCN1C(=O)C(=O)N(CC(=O)Nc2sc(CC)cc2C(=O)OCC)C1=O,-10

row,SMILES,"hERG current change (%, negative = inhibition) at 10uM [%]"
1,COc1ccc(Nc2nnc(-c3ccccc3)c3ccccc23)cc1C(=O)N1CCCCC1,-73
2,COC(=O)CN1C(C)=Nc2ccc(C)cc2C1c1ccccc1 (stereo not drawn),-43.1
3,COc1ccccc1NC(=O)C[n+]1ccccc1C.[Cl-],15.3
4,Cc1ccc(S(=O)(=O)c2cc3c(=O)n4ccccc4nc3n(CCc3ccccc3)c2=N)cc1,5.39
5,O=C(NCc1ccccn1)C1CCN(S(=O)(=O)N2CCCC2)CC1,-8.11
6,COc1ccc(OC)c(NC(=O)COC(=O)c2ccc(S(=O)(=O)N3CCOCC3)cc2)c1,-15.3
7,CCOC(=O)C1=C(C)OC(N)=C(C#N)C1c1cccs1 (stereo not drawn),8.62
8,CCOC(=O)c1c(NC(=O)CSc2nnc(-c3cccnc3)n2Cc2ccco2)sc(C)c1C,-24.7
9,O=C(CCc1nnc(-c2ccc3c(c2)OCO3)o1)N1CCC(c2ccc(F)cc2)C1 (stereo not drawn),-56
10,O=C(Nc1ccnn1C1CCN(C2CCC2)CC1)c1cccc(F)c1,-12.5
11,CCOC(=O)C1CCN(S(=O)(=O)c2cccc(-c3csc(C)n3)c2)CC1,-53.5
12,CCOC(=O)C1CCN(C(=O)c2ccc(SC)cc2OC)CC1,-19.8
13,CCC(=O)Nc1ccc(C(=O)c2ccccc2)cc1,-9.96
14,CC(=O)N/N=C(\C)c1ccc2c(c1)OCCO2,11
15,COc1ccc(NC(=O)C/C(C)=N/NC(=O)c2ccco2)c([N+](=O)[O-])c1,-33.9
16,C[n+]1ccccc1/C=N/O.[Cl-],17.3
17,COc1ccc(-c2[nH]ncc2CN2CCC(C(=O)c3ccc(F)cc3)CC2)cc1,-76.2
18,CCOC(=O)N1CCN(C(=O)c2cn(CC)c3ccc(S(=O)(=O)N(C)C4CCCCC4)cc3c2=O)CC1,-17.3
19,COc1ccccc1CN1CCN(C(c2ccccc2)c2ccccc2)CC1.O=C(O)C(=O)O,-55.1

row,SMILES,"hERG current change (%, negative = inhibition) at 10uM [%]"
1,CCN1CCc2nc3ccccc3c(C(=O)Nc3ccc(NC(C)=O)cc3)c2C1,10.2
2,Cc1ccc(N2C(=O)SC(Cc3ccccc3)C2=O)cc1 (stereo not drawn),13.7
3,CCN1CCN(C(=O)C2CCN(c3nnc(-n4c(C)ccc4C)s3)CC2)CC1,-13
4,Cc1ccc(-c2nc(CS(=O)CC(=O)N3CCN(c4ccccc4)CC3)c(C)o2)cc1 (stereo not drawn),-31.3
5,Cc1cccc2sc(NC(=O)C3CCN(C(=O)c4ccco4)CC3)nc12,-71.6
6,Cc1csc(NC(=O)c2c(-c3c(F)cccc3Cl)noc2C)n1,-10.9
7,COCCCNc1cc(C)nc2ccccc12.Cl,-40.3
8,O=C(N/C(=C/c1ccc(Cl)cc1)C(=O)N1CCCC1)c1ccccc1,-8.81
9,Cc1ccc(S(=O)(=O)CC(=O)Nc2nc(-c3ccccc3)cs2)cc1,-38
10,Cn1c(CSCc2ccc(Cl)cc2)nnc1SCC(=O)Nc1nc2ccccc2s1,9.45
11,O=C(c1cc(C(=O)N2CCN(c3ccc(F)cc3)CC2)cc([N+](=O)[O-])c1)N1CCN(c2ccc(F)cc2)CC1,-26.2
12,O=C(c1ccc(Cl)cc1)N1CCN(c2cccc3[nH]ccc23)CC1,3.68
13,CC(NC(=O)c1ccccc1F)c1nnc(SCC(=O)NC2=NCCS2)n1C (stereo not drawn),22.3
14,COCCNc1oc(-c2cccs2)nc1S(=O)(=O)c1ccc(C)cc1,-26.4
15,Cc1ccc(CN2CCCC(C(=O)N3CCCC3)C2)cc1.O=C(O)C(=O)O (stereo not drawn),-5.83
16,COc1ccccc1CN(C)C(=O)c1cc(-c2cc(OC)c(OC)c(OC)c2)nc2ccccc12,12.9
17,COc1ccc(CCNC(=O)Cn2nc([N+](=O)[O-])c(Br)c2C)cc1OC,-0.503
18,CCCn1c(=O)c2c(nc3n2CCCN3CCc2ccccc2)n(C)c1=O,-65.4
19,COc1ccc(OC)c(CCNC(=O)CC2(CC3=NS(=O)(=O)c4ccccc4N3)CCCC2)c1,-11.2
